According to PubChem BioAssay:
Active and inactive are the calls of the source.

Columns and labels:
Albumin (Bos taurus) = Albumin (Bos taurus) (UniProt P02769); assay: compounds binding labelled BSA control protein – biochemical, small-molecule microarray, Alexa647 label, 635/667 nm fluorescence, artefact control for SMM control protein annotation, profiling panel (AID 1118); details: BSA-A647 binding, fluorescence 635 nm, higher = more signal;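 further: score merges 667 nm emission intensity and signal-to-noise per printed compound spot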
Chain of Albumin (Bos taurus) (P02769 whole entry, looked up): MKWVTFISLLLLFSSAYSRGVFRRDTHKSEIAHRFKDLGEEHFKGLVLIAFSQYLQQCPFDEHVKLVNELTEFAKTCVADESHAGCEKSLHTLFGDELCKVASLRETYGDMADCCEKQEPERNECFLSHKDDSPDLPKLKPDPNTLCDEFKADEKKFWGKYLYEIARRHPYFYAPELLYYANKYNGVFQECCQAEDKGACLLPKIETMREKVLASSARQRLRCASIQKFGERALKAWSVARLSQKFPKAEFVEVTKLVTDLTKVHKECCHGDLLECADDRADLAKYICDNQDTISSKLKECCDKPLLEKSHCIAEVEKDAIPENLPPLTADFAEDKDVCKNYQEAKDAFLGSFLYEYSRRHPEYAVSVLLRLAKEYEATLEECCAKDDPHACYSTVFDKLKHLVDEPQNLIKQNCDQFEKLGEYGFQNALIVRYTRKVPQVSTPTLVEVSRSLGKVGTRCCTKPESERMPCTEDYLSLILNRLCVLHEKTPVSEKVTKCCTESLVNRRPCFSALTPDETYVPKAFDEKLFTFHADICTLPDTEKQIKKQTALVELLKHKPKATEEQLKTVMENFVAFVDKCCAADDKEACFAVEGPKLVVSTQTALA

[1] = probe aXIP binding to arrayed compounds – biochemical, NeuroSMM set, 635/667 nm fluorescence, primary screen (AID 1119); details: small-molecule microarray, higher = more signal, called active from +8 up or from −8 down;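 further: probe is the protein aXip251-270 applied at 1 µg/mL to compound-printed slides; binding of probe to printed compounds measured as 667 nm fluorescence plus signal to noise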
[2] = probe aNOTCH3 binding on compound microarray – biochemical, small-molecule microarray, 635/667 nm fluorescence, primary screen (AID 1120); details: higher = more signal;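 further: probe is a biotin-tagged antibody raised against NOTCH3 rather than NOTCH3 protein; score merges spot fluorescence near 667 nm with spot signal to noise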
[3] = probe aNOTCH2 binding on compound microarray – biochemical, small-molecule microarray, 635/667 nm fluorescence, primary screen (AID 1121); details: higher = more signal;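 further: score merges feature fluorescence read at 667 nm with its signal to noise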
[4] = target: Carbonic anhydrase 2 (Homo sapiens) (UniProt P00918); assay: compounds binding carbonic anhydrase 2 – biochemical, small-molecule microarray, Alexa647-labelled CAII, profiling panel (AID 1122); details: CAII-A647 binding fluorescence, higher = more signal
[5] = COS7 lysate on small-molecule microarray, probe aHis, 635 nm (AID 1123); details: COS7 cell lysate, fluorescence, higher = more signal;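 further: z-score combines 667nm fluorescence intensity with signal-to-noise per printed compound spot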
[6] = probe aLAP1 signal on lysate-treated microarray – cell lysate, small-molecule microarray, COS7 lysate, primary screen (AID 1124); details: probe aLAP1, fluorescence, higher = more signal;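 further: lysate comes from COS7 cells expressing LAP1 and is applied at 0.3 µg/mL; score merges spot fluorescence near 667 nm with signal-to-noise over triplicate slides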
Sam68 (KHDRBS1) = assay: compounds binding KHDRBS1 protein – biochemical, small-molecule microarray, 635 nm fluorescence, primary screen (AID 1125); details: higher = more signal;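 further: score merges 667 nm channel intensity with signal to noise over triplicate slides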
[7] = test system: Chordin-like protein 2 (CHRDL2); assay: compounds binding chordin-like 2 – biochemical, small-molecule microarray, 635 nm fluorescence, primary screen (AID 1126); details: fluorescence 635 nm, higher = more signal;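 further: printed compound slides probed with Chrdl2 protein at 4 µg/mL for 1 h at 4 C; score merges 667 nm emission intensity with signal to noise over three replicate slides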
[8] = target: Concanavalin-A (Canavalia ensiformis) (UniProt P02866); assay: compounds binding concanavalin A lectin – biochemical, small-molecule microarray, Alexa647 label, 635 nm, artefact control for SMM control protein annotation, primary screen (AID 1127); details: ConA-A647 binding fluorescence, higher = more signal;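 further: z combines 667 nm emission intensity with signal-to-noise across three replicate slides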
Chain of Concanavalin-A (Canavalia ensiformis) (P02866 whole entry, looked up): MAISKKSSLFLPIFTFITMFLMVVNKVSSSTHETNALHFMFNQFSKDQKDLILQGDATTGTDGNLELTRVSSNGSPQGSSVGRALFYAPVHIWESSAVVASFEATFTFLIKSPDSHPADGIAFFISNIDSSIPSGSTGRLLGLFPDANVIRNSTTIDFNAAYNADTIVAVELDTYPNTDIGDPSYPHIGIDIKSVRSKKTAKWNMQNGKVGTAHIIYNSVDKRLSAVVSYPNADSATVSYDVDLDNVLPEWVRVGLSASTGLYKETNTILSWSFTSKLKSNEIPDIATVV

Row | SMILES | composite z-score (Albumin (Bos taurus)) | composite Z-score [1] | composite z-score [2] | composite z-score [3] | composite z-score [4] | composite z-score [5] | composite z-score [6] | composite z-score (Sam68 (KHDRBS1)) | composite z-score [7] | composite z-score [8]
1 | O=C1C2C=CC(C(O)c3cccc(O)c3)N(Nc3ccc([N+](=O)[O-])cc3)C2C(=O)N1c1ccccc1 (stereo not given) | 0.477 | -0.335 (inactive) | 0.0116 | -0.0703 | 0.788 | 0.762 | 0.153 | 0.821 | -0.264 | 0.41
2 | CC#CCO[Si](C#Cc1ccccc1)(C(C)C)C(C)C | -1.33 | -0.197 (inactive) | -0.365 | -0.156 | -0.624 | -0.445 | -0.353 | -1.18 | -0.913 | -1.46
3 | C=CCC(OC(C)=O)[C@@H]1[C@@H](N(Cc2ccc(-c3ccccc3)cc2)C(=O)c2ccc(-c3ccccc3)cc2)c2cc(OCCCO)ccc2N1C(=O)c1ccc2ccccc2c1 (stereo not given in full) | -0.186 | -0.473 (inactive) | -0.0208 | -0.115 | 0.212 | 0.937 | -0.129 | 0.352 | 0.0949 | -0.38
4 | COCCOC(=O)N1C(=O)[C@@]2(c3cc(C#CCC(C(=O)OC)C(=O)OC)ccc31)[C@H](c1ccc(OCCO)cc1)N1[C@H](c3ccccc3)[C@H](c3ccccc3)OC(=O)[C@H]1[C@@H]2C(=O)N1CCc2cc(OC)c(OC)cc2C1 | 0.688 | -0.388 (inactive) | 0.0351 | -0.106 | 0.256 | 1.48 | -0.0051 | 1.06 | 0.378 | 1.11
5 | Cc1ccc(S[C@]2(C(=O)NCCN3CCOCC3)CC(=O)N(Cc3ccccc3Cl)[C@@H]2c2ccc(CO)cc2I)cc1 | 0.243 | 0.555 (inactive) | 0.0226 | 0.584 | 0.805 | 2.75 | 1.49 | 0.653 | -0.35 | -0.763
6 | CN1C(=O)C2C=CC(C(O)c3cccn3C)N(Nc3ccc([N+](=O)[O-])cc3[N+](=O)[O-])C2C1=O (stereo not given) | 0.38 | -0.398 (inactive) | 0.0681 | 0.476 | 0.848 | 0.856 | 0.376 | -0.0879 | -0.248 | -0.0516
7 | COc1ccc([Si](C)(C)[C@H]2[C@H](CC(=O)N3Cc4ccccc4C[C@H]3CO)O[C@@]3(C(=O)N(Cc4ccc(N5CCOC5=O)cc4)c4ccccc43)[C@@H]2C)cc1 | -0.153 | 0.949 (inactive) | -0.0106 | -0.0249 | 0.444 | 0.591 | 0.246 | 1.33 | 1.32 | 1.05
8 | [N-]=[N+]=Nc1ccccc1C[C@@]1(C(=O)NCCN2CCOCC2)N=C(c2ccc(OCCCO)cc2)O[C@@H]1c1ccccc1N=[N+]=[N-] | 0.832 | -0.0662 (inactive) | 0.351 | -0.0211 | 0.556 | 2.51 | 0.865 | 1.3 | -0.198 | 1.04
9 | CC(=O)N1CC2(CC2)CC1c1ccccc1 (stereo not given) | 0.336 | 0.204 (inactive) | 0.77 | 0.172 | 0.671 | 1.88 | 0.562 | 0.913 | 0.0586 | -0.0459
10 | CCCNC(=O)[C@@]1(C)c2ccccc2C(=O)N(c2ccc(C)cn2)[C@H]1c1ccc(CO)cc1 | -0.0296 | 0.164 (inactive) | -0.246 | -0.108 | 0.699 | -0.604 | -0.105 | -0.264 | 0.0286 | -0.283
11 | COc1ccc([Si](C)(C)[C@@H]2[C@@H](CCO)O[C@]3(C(=O)N(Cc4cccc(NC(=O)[C@H](C)O)c4)c4ccccc43)[C@H]2C)cc1 | 0.6 | 0.234 (inactive) | -0.147 | -0.0984 | 0.51 | 1.61 | 0.523 | 1.31 | -0.083 | 1.01
12 | COC(=O)C1=CC(CCCO)=CC(c2cccs2)N(Cc2cccc(OC(F)(F)F)c2)C=C1C(=O)OC (stereo not given) | 0.935 | 0.387 (inactive) | 0.208 | 0.224 | 0.834 | 1.93 | 0.718 | 1.3 | -0.413 | 1.13
13 | COc1ccc(CCNC(=O)[C@@H]2c3ccccc3C(=O)N(C3CCCCC3)[C@H]2c2ccc(CO)cc2)cc1 | -0.295 | 0.0861 (inactive) | -0.119 | -0.0317 | 0.608 | 2.15 | 0.922 | 0.508 | -0.524 | 0.802
14 | C=CCOC(=O)[C@@H]1[C@H]2C(=O)O[C@H](c3ccccc3)[C@H](c3ccccc3)N2[C@H](c2ccc(OCCOC(=O)[C@@H]3C[C@@H]4C(=O)N[C@@H](CCCC[N+](C)(C)C)C(=O)N4[C@@H]3c3ccc(O)cc3)cc2)[C@@]12C(=O)Nc1ccc(I)cc12 | 0.118 | -0.0092 (inactive) | 0.0282 | -0.084 | 0.473 | 1.92 | 0.417 | 1.29 | 0.841 | 0.756
15 | CCCCC(=C=CC[C@H](O)c1ccc(OCCO)cc1)CCO | 0.837 | 0.0311 (inactive) | -0.121 | -0.0795 | 0.694 | 1.55 | 0.251 | 0.195 | -1.13 | -0.727
16 | C=C(COC)C(=O)CC[C@@H](OC(C)=O)c1cccc(OCCO)c1 | -0.693 | -0.0662 (inactive) | -0.0647 | -0.125 | 0.59 | -0.591 | -0.621 | -0.873 | -0.109 | -0.797
17 | Cc1ccc(S[C@]2(C(=O)NC(C)C)CC(=O)N(Cc3cc(C(F)(F)F)cc(C(F)(F)F)c3)[C@@H]2c2ccc(CO)cc2)cc1 | -0.0844 | -0.459 (inactive) | -0.384 | -0.126 | 0.241 | 0.596 | 0.293 | -0.374 | -1.19 | -0.534
18 | CN(C)C(=O)[C@@]1(Cc2ccccc2)N=C(c2ccc(OCCCO)cc2)O[C@H]1c1ccccc1 | 0.637 | 0.684 (inactive) | 0.738 | 0.314 | 0.617 | 2.69 | 0.973 | 0.983 | -0.682 | 0.931
19 | OCCCC1=CC(c2ccc(CN3CCCC3)cc2)N(Cc2cc3c(cc2Br)OCO3)CC1 (stereo not given) | -0.715 | -0.888 (inactive) | 0.0833 | -0.0467 | 0.0435 | -0.437 | 0.597 | -0.063 | 0.901 | 0.22
20 | CCCCC[C@H]1OC[C@@]23C=C(Br)[C@@H](CC12)[C@@]1(CO1)C3=O (stereo not given in full) | -0.677 | 0.39 (inactive) | -0.126 | -0.0907 | -0.174 | -0.0346 | -0.144 | 0.491 | -0.194 | -0.308
21 | COCCOC(=O)N1C(=O)[C@@]2(c3cc(C#CCCO)ccc31)[C@H](C(=O)Nc1nc3ccccc3s1)[C@H]1C(=O)O[C@H](c3ccccc3)[C@H](c3ccccc3)N1[C@@H]2c1ccc(O)cc1 | -0.767 | 0.326 (inactive) | 0.177 | 0.0687 | 0.473 | 2.08 | 0.799 | 1.31 | 0.791 | 1.17
22 | C=CCNC(=O)[C@@H]1[C@H]2C(=O)O[C@H](c3ccccc3)[C@H](c3ccccc3)N2[C@H](c2ccccc2OCCO)[C@@]12C(=O)Nc1ccc(C#CCC(C(=O)OC)C(=O)OC)cc12 | -0.0735 | 0.822 (inactive) | 0.514 | 0.283 | 0.648 | 1.66 | 1.62 | 1.27 | -0.14 | 0.727
